Source: PubChem
Shown are actives, neighbours in structure and some others; about 4.8% of the full set was active somewhere.
ssDAF12 agonist: S. stercoralis DAF-12 nuclear receptor activators, primary screen, cell-based, luminescence, HEK293, GRIP1 co-expression, lit1-tk-luc; HEK293 ssDAF-12/GRIP1 lit1-tk-luc reporter; % of 3 µM dafachronic acid response; activation, % at 6.8 µM; AID 652126, 2013; hit rate 1% among 370,000;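 active means activation above the mean over all tested compounds plus 3 SD, cut at about 0.9% in these data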
DAX1 inh-1: DAX1 (NR0B1) inhibitors, primary screen, cell-based, HEK293, Gal4-DAX1, luciferase luminescence; Nuclear receptor subfamily 0 group B member 1 (Homo sapiens), P51843; HEK293 Gal4-DAX1 luciferase reporter; inhibition, % at 6.75 µM; hit rate 0.99% among 340,000; AID 504766, 2011;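 active means inhibition above the mean over all tested compounds plus 3 SD, cut at about 4.2% in these data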;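 further: inhibition shows as a rise in luminescence from relieved DAX1 repression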
Target sequence (P51843 207-470 limits assumed): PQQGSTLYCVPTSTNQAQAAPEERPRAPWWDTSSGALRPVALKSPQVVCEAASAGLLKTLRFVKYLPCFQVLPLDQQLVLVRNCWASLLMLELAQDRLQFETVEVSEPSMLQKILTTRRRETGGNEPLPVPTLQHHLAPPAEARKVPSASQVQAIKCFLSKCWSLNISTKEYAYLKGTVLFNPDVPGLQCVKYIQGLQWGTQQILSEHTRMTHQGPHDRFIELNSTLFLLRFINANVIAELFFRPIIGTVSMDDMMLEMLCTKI
hcDAF12 agonist: H. contortus DAF-12 nuclear receptor activators, primary screen, cell-based, luminescence, HEK293, lit1-tk-luc reporter; HEK293 hcDAF-12 lit1-tk-luc reporter; 0% DMSO, 100% Δ7-dafachronic acid; activation, % at 6.8 µM; hit rate 1.4% among 370,000; AID 652067, 2013;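 active means activation above the mean of all tested compounds plus 3 SD, cut at about 5.5% in these data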
SMARCA2 act: SMARCA2 (BRM) function activators, primary screen, cell-based, luminescence, high throughput; MG213 cells, MMTV-luciferase reporter, dexamethasone, overnight; activation, % at 9.1 µM; hit rate 1% among 370,000; in the data active means activation above about 7.8%
hgDAF-12 ag: H. glycines DAF-12 receptor agonists, primary screen, cell-based, luminescence, HEK293, GAL4 fusion, UAS-luciferase; Nuclear hormone receptor DAF-12 (Heterodera glycines), GAL4 fusion; HEK293 GAL4-hgDAF12 UAS-luciferase reporter, agonist luminescence; normalized to butyrate control; activation, % at 6.8 µM; hit rate 1.8% among 370,000;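 active means activation above a cutoff set at the mean of all screened compounds plus 3 SD, cut at about 10% in these data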
DAX1 inh-2: DAX1 (NR0B1) inhibitors on StAR promoter, primary screen, cell-based, luminescence, SF-1 (NR5A1), full-length DAX-1 | inhibition, % at 6.8 µM | HEK293T StAR-luciferase reporter, SF-1/DAX-1 repression relief | hit rate 1.1% among 370,000;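 active means inhibition above the mean over all tested compounds plus 3 SD, cut at about 3.6% in these data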;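 further: higher inhibition means more luminescence from relief of DAX-1 repression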
Large screens that a line does not name were inactive.

CC(=O)c1c(C)[nH]c(C(=O)Nc2ccc3c(c2)OCCO3)c1C	hgDAF-12 ag 11
COC(=O)c1sc(=S)n(-c2cc(F)ccc2F)c1N	DAX1 inh-1 4.9
CC(C)OCCCNC(=S)NNC(=O)c1ccc(Cl)c(Cl)c1	hgDAF-12 ag 10.6
O=C(O)c1ccc(COc2ccccc2/C=C2/NC(=O)N(c3cccc(Cl)c3)C2=O)cc1	none
O=C(NCCSc1c[nH]c2ccccc12)c1ccco1	hcDAF12 agonist 5.9
COc1ccc(OC)c(S(=O)(=O)N2CCC(C(=O)NCc3cccs3)CC2)c1	none (no result: DAX1 inh-1)
CCCCNc1c(-c2ccc(SC3CCCCC3)cc2)nc2ccccn12	DAX1 inh-1 5.1, SMARCA2 act 7.9, hgDAF-12 ag 12, DAX1 inh-2 4.0
CC(C)(C)NCC(O)CON=C1c2ccccc2-c2ccccc21 (stereo unspecified)	DAX1 inh-1 5.4
CC(=O)Nc1cccc(-c2nc3ccccc3s2)c1	hgDAF-12 ag 11
Cc1ccccc1-n1c(Cn2c(=O)sc3ccccc32)nnc1SCC(N)=O	DAX1 inh-1 4.6
CC(C)CCN(C)C1CCN(C(=O)Nc2ccccc2)CC1	SMARCA2 act 7.8 (no result: DAX1 inh-1)
O=C(NC1CC1)c1ccc(F)cc1Cl	ssDAF12 agonist 1.0
Cc1nnc(Nc2ccc(Cl)cc2)s1	none
O=C(Nc1ccc(N2CCOCC2)cc1N1CCOCC1)c1cccs1	none
COc1ccc(/C=C2\CC3(OC(=O)c4ccc(F)cc4)CCCN2C3)cc1 (stereo unspecified)	none (no result: DAX1 inh-1)
COCc1cc(OC)nc(-c2csc(C)n2)n1	DAX1 inh-1 6.4
Cc1ccc(-n2c(SCC(=O)c3ccc4c(c3)OCO4)nc3ccccc3c2=O)cc1	none (no result: DAX1 inh-1)
CSCCC(c1nc2ccccc2[nH]1)n1c(/C=C/c2ccc(F)c(F)c2)nc2ccccc21 (stereo unspecified)	ssDAF12 agonist 0.9 (no result: DAX1 inh-1)
Cc1ccc(NC(=O)c2ccc3c(c2)nnn3C)cc1	none
C=CCN1[C@H](CC(C)C)COc2cc(F)ccc2S1(=O)=O	none (no result: DAX1 inh-1)
CN1CCc2cc3c(c4c2[C@H]1[C@H](O)c1ccccc1-4)OCO3	SMARCA2 act 9.3
Cn1cc(-c2cccc3[nH]cc(-c4ccccc4)c23)c2ccccc21	none (no result: DAX1 inh-1)
COC(=O)[C@]12C[C@H](CC(=O)NCc3cccc4ccccc34)C(=O)N(Cc3ccc4c(c3)OCO4)C1=C[C@H](C(C)C)O[C@@H]2C1CC1	none (no result: DAX1 inh-1)
COc1ccccc1OCc1nnc(SCC(=O)Nc2ccc(N3CCOCC3)cc2)n1C	DAX1 inh-1 4.8
CCCCNC(=O)NC1CCN(CC(=O)Nc2ccc3c(c2)OCCO3)CC1	none (no result: DAX1 inh-1)
Cc1occc1-c1nnc(SCC(=O)NCCc2ccccc2)o1	none
O=[N+]([O-])c1ccc(NCc2ccc(Cl)cc2)nc1	none
O=C(N/N=C/c1ccc(OC(F)F)cc1)C1=COCCO1	DAX1 inh-1 4.9, hgDAF-12 ag 11.1, DAX1 inh-2 4.1
O=C(Nc1ccc([N+](=O)[O-])cc1)N1CCCCC1	none
Cc1cc(=O)nc2c3ccccc3n(CC(=O)NCCCN3CCCC3=O)n12	hcDAF12 agonist 6.0
OC1CCN(Cc2ccc(OCc3ccccc3)cc2)CC1	hcDAF12 agonist 6.3, hgDAF-12 ag 11.3
CC(C)(C)OC(=O)N1CCC(c2ccc[nH]2)(c2c[nH]c3ccccc23)CC1	none (no result: DAX1 inh-1)
CC1(C)Cc2c(sc3nc(C4CC4)n(N)c(=O)c23)CO1	DAX1 inh-1 7.6
